Measurements as given in PubChem BioAssay (NCATS).
The list shows a part of the results. Results filed as inconclusive are left out. A number with no mark means an inactive call. Activity calls are given as the source filed them. Calls come from the whole dose curve; as a rule, active = well fitted cell-killing curve with a large enough effect; inconclusive = small, poorly fitted or top-dose-only effect, or effect the other way; inactive = no such curve, though single readings can be large or run the other way.

test: qHTS for Inhibitors of the vitamin D receptor (VDR): Hit Validation using a Cytotoxicity Assay (AID 602204); conditions: cytotoxicity counter-screen, cell viability; series mostly up to 48.3 µM; activity change, negative = cytotoxicity: at the top concentration; note: nearly all actives have a fitted effect of over 75% in size;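 for Potency: cells co-treated with VDR agonist LG190178 at 300 nM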
From the text: The vitamin D receptor (VDR) is a ligand-activated transcription factor and is partially responsible for the regulation of the endocrine system. This includes the transcriptional regulation of genes involved in the production of the parathyroid hormone (PTH) and the regulation of the blood calcium level. High levels of PHT can cause hypercalcemia in the case of primary and tertiary hyperparathyroidism. The VDR-mediated gene regulation, activated by its ligand 1,25-dihydroxyvitamin D3 (1,25-(OH)2D3), is governed by the recruitment of coactivators. Our hypothesis is that small molecules, with the ability to inhibit the interaction between VDR and certain coactivators, are able to selectively modulate VDR-mediated transcription. Our long term objective is the application these VDR-coactivator inhibitors to study the role of VDR-coactivator binding for specific VDR regulated genes. Ultimately, these molecules can be developed into new treatments for hypercalcemic hyperparathyroidism. No small molecule or non-peptide inhibitors are known for the VDR-coactivator interaction.
In a collaboration between the University of Wisconsin, Milwaukee and the NIH Chemical Genomics Center (NCGC) a HTS-compatible enzymatic assay was developed. The assay uses fluorescence polarization as its read-out to measure the inhibition between VDR and coregulator peptide SRC2-3 exerted by small molecules. This assay was used to screen the NIH Molecular Libraries Small Molecule Repository (MLSMR). Cytotoxicity caused by screening compounds is a major concern for cell-based assays. This assay quantifies the amount of ATP generated by living cells and compounds that are active in this assay are undesirable for the project due to cytotoxicity. High concentrations of cycloheximide (protein synthesis inhibitor) and DMSO were used as positive and negative control, respectively.
NIH Chemical Genomics Center [NCGC]
NIH Molecular Libraries Probe Centers Network [MLPCN]
Assay Submitter (PI): Alexander Arnold, University of Wilwaukee
Plate: 384 white, solid bottom, tissue culture treated
Step 1: Plate 20,000 cell per well (32 uL)
Step 2: 4 hours incubation
Step 3: Add screening compounds
Step 5: 18 hour incubation
Step 6: Add Cell-Titer Glo (25 uL)
Step 7: 30 minutes incubation
Step 8: Read luminescence
Potency is the fitted concentration of half-maximal effect.

Compound | Potency | activity change, negative = cytotoxicity
Cc1cccc([C@H]2[C@@H]3C=CC[C@@H](C)[C@@H]3C(=O)N2Cc2ccccc2)c1 | 23.8 µM (active) | 
O=C(/C=C/c1ccccc1)c1ccccc1O |  | -29.7%
CSc1nnc(NC(=O)c2nc(S(=O)(=O)Cc3ccc(C)cc3)ncc2Cl)s1 | 16.4 µM (active) | 
Cc1cc(C)nc(S/C=C/C(=O)c2ccccc2)n1 | 23.8 µM (active) | 
CC(=O)N1CC[n+]2c(-c3ccc([N+](=O)[O-])cc3)csc21 |  | 23.8%
COc1ccc(OCc2nnc3n2N=C(c2ccccc2)C(CC(=O)O)S3)cc1 (centres undefined) |  | 9.43%
CCOC(=O)c1sc(=S)n2c1[nH]c(=O)c1ccc(C(=O)OC)cc12 |  | 17%
CCOc1ccc(N(Cc2ccccc2)C(=O)c2nc(S(C)(=O)=O)ncc2Cl)cc1 | 16.8 µM (active) | 
C[C@@H](NC(=O)OC(C)(C)C)c1nnc(S(=O)(=O)Cc2ccccc2)o1 |  | 9.4%
O=[N+]([O-])/C=C/c1ccc2c(ccn2Cc2ccccc2)c1 | 9.2 µM (active) | 
Cc1cccc(Oc2c([N+](=O)[O-])c(=O)n(C)c3ccccc23)c1 |  | -7.37%
Cc1cccc(CS(=O)(=O)c2ncc(Cl)c(C(=O)Nc3ccc(F)cc3)n2)c1 | 11.2 µM (active) | 
COc1ccc(CS(=O)/C(Cl)=C(/Cl)C(=O)Nc2ccc(OC)nc2)cc1 (centres undefined) | 2.59 µM (active) | 
CC1CCN(C(=S)c2ccc(-c3ccc(Cl)cc3Cl)o2)CC1 |  | -16%
C=CCOc1ccc(/C=C2/C(=O)ON=C2C)cc1OCC |  | 5.44%
O=C1C=C(c2ccc(Cl)cc2)C(=O)N1Nc1ccccc1 | 23.1 µM (active) | 
O=C(/C=C/c1ccc(Cl)cc1Cl)c1cccnc1 |  | 0.284%
O=c1[nH]c(/C=C\c2cccc(C(F)(F)F)c2)nc(O)c1[N+](=O)[O-] |  | 17.3%
Cc1ccc(-c2nc3ccccn3c2Nc2c(C)cccc2C)o1 |  | -7.48%
c1ccc2c(C[n+]3csc4ccccc43)cccc2c1 |  | 0.478%
O=c1cc(CO)oc(C(Nc2cccc(C(F)(F)F)c2)c2ccccn2)c1O (centres undefined) |  | -0.379%
CCCCS(=O)(=O)c1oc(-c2cccs2)nc1S(=O)(=O)c1ccccc1 | 9.47 µM (active) | 
O=C(/C=C/c1ccc(Cl)c([N+](=O)[O-])c1)c1cccnc1 |  | 1.26%
Cc1nc(-c2ccccc2)sc1C(=O)/C=C/c1ccccc1 |  | -27.8%
